Compound activity from PubChem BioAssay.
CSC inhib = blocks cancer stem cells; actives 1.1% (n = 300,000); AID 2717; cancer stem cell-like cells viability, luminescence; inhibition, % at 7.5 µM; in the data active = inhibition above about 75%; inconclusive = no clear call, values can overlap the other calls; tested in HMLE shEcad cells
MPTP inh = permeability transition pore inhibition | actives 1.4% (n = 360,000) | AID 602449 | inhibition, % at 10 µM | isolated mouse mitochondria, Ca2+ swelling absorbance, 30 min;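 active = inhibition of 50% or more, scaled per plate between neutral and stimulator controls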;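 also: 0% = DMSO wells given calcium and 100% = 1 mM EGTA wells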
SKKanGAS inh = inhibitors of SKKanGAS S. pyogenes growth in kanamycin (SK-promoter or general growth effect); BacTiter-Glo, 6 h; inhibition, % at 7.5 µM; actives 1.3% (n = 300,000); AID 1662;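 active = mean replicate score, as percent of positive control median, at least 50; inconclusive = mean below 50 but one replicate at or above 50; inactive = mean and every replicate below 50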;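 also: strain carries kanamycin resistance gene driven by streptokinase promoter and grows in 40 µg/ml kanamycin; loss of luminescence reflects streptokinase promoter inhibition or plain growth inhibition; 0% = median of DMSO wells and 100% = positive control at its reference dose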
Mdm2 MdmX PPI = inhibitors of human Mdm2/MdmX interaction; inhibition, % at 8 µM; O15151+Q00987; SaOS-2 split-luciferase Mdm2/MdmX complementation, luminescence; actives 3% (n = 330,000);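 active = inhibition of at least 50% at 8 µM in the primary screen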
Target sequence (O15151 whole entry, looked up): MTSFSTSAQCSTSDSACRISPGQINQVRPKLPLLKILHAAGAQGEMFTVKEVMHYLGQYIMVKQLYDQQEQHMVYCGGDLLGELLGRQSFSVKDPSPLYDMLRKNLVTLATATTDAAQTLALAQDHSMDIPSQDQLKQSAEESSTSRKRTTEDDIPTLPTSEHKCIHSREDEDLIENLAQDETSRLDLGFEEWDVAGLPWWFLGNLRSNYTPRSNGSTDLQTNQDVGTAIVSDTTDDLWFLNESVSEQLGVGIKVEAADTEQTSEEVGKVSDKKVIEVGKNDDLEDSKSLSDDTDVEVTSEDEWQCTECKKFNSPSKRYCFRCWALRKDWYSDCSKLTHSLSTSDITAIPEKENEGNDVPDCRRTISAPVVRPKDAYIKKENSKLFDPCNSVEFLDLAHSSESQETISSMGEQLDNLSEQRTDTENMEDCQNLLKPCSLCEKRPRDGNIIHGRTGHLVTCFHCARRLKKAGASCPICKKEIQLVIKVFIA
Target sequence (Q00987 whole entry, looked up): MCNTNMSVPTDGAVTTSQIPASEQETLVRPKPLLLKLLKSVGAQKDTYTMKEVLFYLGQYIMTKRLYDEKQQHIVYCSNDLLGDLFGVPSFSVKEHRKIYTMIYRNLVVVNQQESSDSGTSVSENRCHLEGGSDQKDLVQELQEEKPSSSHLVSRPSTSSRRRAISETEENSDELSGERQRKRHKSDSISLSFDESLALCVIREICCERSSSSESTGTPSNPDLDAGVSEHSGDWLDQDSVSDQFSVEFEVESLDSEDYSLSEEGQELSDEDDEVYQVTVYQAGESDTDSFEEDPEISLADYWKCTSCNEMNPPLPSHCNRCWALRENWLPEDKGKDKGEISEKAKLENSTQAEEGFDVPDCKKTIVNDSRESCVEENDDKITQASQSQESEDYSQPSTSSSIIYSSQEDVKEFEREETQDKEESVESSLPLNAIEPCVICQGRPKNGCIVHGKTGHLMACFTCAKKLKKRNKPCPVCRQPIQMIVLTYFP
Beta cell apopt = blocks beta cell apoptosis | actives 0.8% (n = 300,000) | AID 435005 | INS-1E cytokine-induced death, ATP luminescence, 48 h; percent of positive-control rescue, neutral wells zero | protection from apoptosis, % (no concentration beside the values);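 active = Every replicate reaches about 75%, or at least half do and their mean reaches it too, limit read from the data; inconclusive = At least half of replicates reach the limit but their mean does not; inactive = Under half of replicates reach the limit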;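 also: 0% = cytokine-treated negative control wells and 100% = positive control rescue; higher means more ATP so stronger rescue from cytokine killing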
Calb FLC = C. albicans growth modulation with fluconazole; actives 0.57% (n = 300,000); AID 1979; C. albicans CaCi-2 (fluconazole-resistant clinical isolate) + fluconazole, Alamar Blue growth, 48 h; growth inhibition, % (concentration not given with the values);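 active = growth inhibition above about 58% in most replicates, limit read from the data, passing the limit was not always enough; inconclusive = exactly half the replicates above a set limit; inactive = most replicates below a set limit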;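 also: all wells also contain fluconazole at 8 µg/ml as a sub-toxic cotreatment; 0% = median of DMSO wells and 100% = median of geldanamycin control wells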
Mdm2-MdmX conf = human Mdm2/MdmX binding inhibition, confirmed; shares compounds with Mdm2 MdmX PPI; luminescent assay; inhibition, % at 8 µM; actives 55% (n = 10,000); AID 489028; in the data active = inhibition above about 40%
Full FLuc ctr = inhibits full-length luciferase, flagging false Mdm2/MdmX hits. shares compounds with Mdm2 MdmX PPI. SaOS-2 full-length luciferase counterscreen, luminescence. AID 504607. actives 77% (n = 6,200). inhibition, % at 8 µM;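 active = mean inhibition at 8 µM reaching about 37%, which flags the compound as non-specific, limit read from the data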;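 also: p53-null SaOS-2 cells with luciferase driven by a doxycycline-inducible promoter; compound on cells about two nights before reading with doxycycline added after day one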
Active calls of the source: *; ? = inconclusive; / = no result shown. The list is not random: actives were taken first. Their share in the collection is about 5.4%.

SMILES | CSC inhib | MPTP inh | SKKanGAS inh | Mdm2 MdmX PPI | Beta cell apopt | Calb FLC | Mdm2-MdmX conf | Full FLuc ctr
O=C(Nc1ccc2nc(-c3cccs3)[nH]c2c1)c1cccs1 | 7 | 0 | 0 | -2 | 32 | -16 | / | /
CCn1c(CC(=O)Nc2ccc(C)c(Cl)c2)nnc1SCC(=O)Nc1nc(C)cs1 | 0 | 0 | 4 | 63* | -5 | -1 | -2 | /
Cc1ccc(Nc2n[nH]c(C)c2[N+](=O)[O-])cc1C | 8 | 8 | 2 | -259 | 2 | -3 | / | /
CC(=O)Nc1ccc(NC(=O)C(=O)N/N=C/c2cccnc2)cc1 | -4 | 2 | -6 | 15 | -13 | 0 | / | /
N/N=C1\CCCc2c1[nH]c1ccc([N+](=O)[O-])cc21 | -6 | 7 | 41 | 12 | 1 | 4 | / | /
Cc1cc(/C=C(\C#N)C(=O)N2CCOCC2)c(C)n1C1CCCC1 | 0 | 8 | 4 | 64* | 1 | 3 | 68* | 158*
Clc1ccc(C2=Nn3c(nnc3-c3cc(-c4ccccc4)n[nH]3)SC2)cc1 | 8 | 3 | -5 | 37 | 15 | 26 | / | /
O=C(N/C=C\c1ccccc1)NCc1ccc(Cl)cc1Cl | 1 | 4 | 4 | 14 | -12 | 7 | / | /
Cc1ccc(O)c(C(=O)c2cnc3c(c2)CN(CCC(C)C)C(=O)N3)c1 | 27 | 2 | -1 | 54* | 16 | 4 | 23 | /
O=C(CCCSc1nc(-c2ccco2)cc(C(F)(F)F)n1)Nc1ccc2c(c1)OCO2 | 36 | 1 | 29 | 24 | 3 | -16 | / | /
COc1cc([N+](=O)[O-])ccc1NC(=O)CC1SC(=Nc2ccc(F)cc2)N(CCC2=CCCCC2)C1=O (configuration not stated) | ? | 7 | 20 | 77* | 110* | -22 | 85* | 65*
Cc1ccc(Sc2ccc(NC(=O)CCl)cc2)c(C)c1 | 40 | / | -8 | 66* | 3 | -44 | 9 | /
CCCCCCOc1ccc(/C(N)=N/O)cc1 | 23 | -3 | -12 | -80 | 0 | 2 | / | /
CCCN1CCC(NCc2cn(C)nc2-c2ccc(Oc3ccccc3)cc2)CC1 | 6 | 0 | -11 | 65* | 4 | 0 | 65* | 56*
CC[n+]1c(/C=C2/C=C(C)CC(C)(C)C2)sc2ccc(OC)cc21 | 30 | 26 | 3 | 54* | -5 | 15 | 27 | 57*
CC(C)Nc1nc(Oc2cccc(Cl)c2Cl)cc(C(F)(F)F)n1 | 46 | 7 | ? | 27 | 1 | 0 | / | /
CCn1c(C)[n+](Cc2ccccc2)c2ccc(Cl)cc21 | -20 | -2 | -8 | -8 | -5 | -14 | / | /
COc1ccc(NC(=O)Nc2cc(C)cc(C)c2)cn1 | -7 | 19 | -3 | 18 | -3 | 1 | / | /
CCN1C(=O)/C(=C/c2nc3ccccc3c(=O)n2-c2ccccc2)c2ccccc21 | 22 | -2 | 11 | 83* | 23 | 6 | 49* | 57*
COc1ccc(-c2cc(-c3c(O)c(OC)c4occc4c3OC)[nH]n2)cc1OC | 14 | 3 | -4 | 60* | 8 | 71 | 31 | 93*
O=C(CCl)N(C/C=C/c1ccccc1)c1ccc2c(c1)OCCO2 | 1 | -1 | 17 | 79* | -18 | -24 | 67* | 26
CC(C)(C)c1ccc(OCC(=O)Nc2ccc3c4c(cccc24)C(=O)NC3=O)cc1 | / | -3 | 4 | / | / | -6 | / | /
Cc1cc(C(=O)CCl)c(C)n1-c1cccc([N+](=O)[O-])c1 | 0 | 0 | -4 | 69* | -9 | -3 | 38 | 60*
COc1cccc(C(O)c2nc(-c3cc4ccccc4o3)cs2)c1 (configuration not stated) | / | 5 | / | / | / | / | / | /
O=C(Nc1cccc([N+](=O)[O-])c1)c1cccc(C(=O)Nc2cccc([N+](=O)[O-])c2)c1 | -11 | 19 | 5 | 76* | 13 | 3 | 45* | 71*
Fc1ccc(Oc2nc(-c3ccccc3)nnc2C(F)(F)F)cc1 | 18 | 1 | 12 | -10 | 0 | -1 | / | /
N#Cc1cc2c(nc1SCC(=O)N1CCOCC1)CCCCC2 | / | 1 | -2 | 81* | / | 9 | 86* | 115*
